# Measured values as given in PubChem BioAssay AID1963320 (National Center for Advancing Translational Sciences (NCATS), 2024).
# Out of some 1,300 compounds screened, about 560 (43%) were called active. Inconclusive results (about 39%) are left out. The set was probably picked from earlier hits. Not all results are given here. Unmarked numbers belong to inactive results. Calls follow the shape of the dose curve; as a rule, active = well fitted inhibition curve with a large enough effect; inconclusive = small, poorly fitted or top-dose-only effect; inactive = flat fitted curve, though single readings scatter.
# Target: Luciferin 4-monooxygenase (Photinus pyralis) (UniProt P08659)
# Assay: Firefly luciferase (FLuc-C-HiBiT) enzymatic inhibition screen - Functional assay
# Conditions: purified FLuc-C-HiBiT enzyme, luciferin luminescence; series mostly up to 32.7 µM; activity change, negative = inhibition: at the top concentration
# Excerpt: PI: James Inglese Ph.D. National Center for Advancing Translational Sciences (NCATS), National Institute of Health (NIH), Maryland Discovery and optimization of novel protein-binding ligands underlies many of the methods and applications of biology, drug discovery, clinical diagnostics, and environmental toxicology. Assays for detecting the interaction of, for example, a molecule with a macromolecular target also referred to here as the target of interest (TOI) is dependent on a compatible output technology. Depending on the nature and knowledge surrounding the TOI, whether a receptor, enzyme, regulatory subunit or scaffold, or a sequence-defined nucleic acid folded into a complex tertiary structure, assay strategies can vary widely. Here we exploit ligand-biased changes in the structural dynamics of the target protein to control reporter alpha complementation allowing a non-competitive, non-functional, non-separation measure of ligand-target interaction. […] Secondly, we show the specificity and sensitivity of the SDR for the Abelson tyrosine kinase (ABL1) compared to the serine/threonine protein kinase A, using an enriched chemical library of 128 compounds selected, in part, for activity annotated with ABL1 kinase activity using the Pharos database (3). References: (1) A. S. Dixon et al., NanoLuc Complementation Reporter Optimized for Accurate Measurement of Protein Interactions in Cells. ACS Chem Biol 11, 400-408 (2016). […] Chemistry & Biology, 19, 1060 - 1072 (2012). (3) K. J. Kelleher et al., Pharos 2023: an integrated resource for the understudied human proteome. Nucleic Acids Res 51, D1405-D1416 (2023).
# 1. Reagent. Dispense 4 uL FLuc-C-HiBiT enzyme-buffer solution per well at a final enzyme concentration of 10 nM with or without 10 uM ATP into columns 2-48 of white, solid bottom medium bind 1536-well plates (Greiner Bio-One) by BioRaptr 2. Dispense respective buffer without enzyme at 4 uL/well in column 1 of assay plates. 2. Compounds. Library compounds and PTC124 control added at 23 nL per well, transfer by Pin Tool. 3. Incubation. Incubate enzyme and compounds at room temperature for >30 min, protect from light. 4a. Reagent. (Functional assay) Add 3 uL of D-luciferin substrate at final (KM) concentration of 10 uM/well of assay plates for FLuc enzymatic assay, in the presence of ATP. 5. Incubation. Incubate enzyme and substrate or detection reagent at room temperature for 5-10 min, protect from light. 6a. Detector. Functional assay measured using CCD-based camera (ViewLux) with settings as follows: Exposure, 10 sec; Gain, High; Speed, Slow; Binning, 2X. REFERENCES: Inglese J, Shamu CE and Guy RK, Reporting data from high throughput screening of small molecule libraries, Nature Chemical Biology, 2007, 3(8): 438-441. doi.org/10.1038/nchembio0807-438.
# % is scaled to controls: 0 for no effect and ±100 for the full control effect; potency is read from the fitted curve at half-maximal effect.
# Also: nearly all actives have a fitted effect of over 70% in size.
# Sequence of Luciferin 4-monooxygenase (Photinus pyralis) (P08659 whole entry, looked up): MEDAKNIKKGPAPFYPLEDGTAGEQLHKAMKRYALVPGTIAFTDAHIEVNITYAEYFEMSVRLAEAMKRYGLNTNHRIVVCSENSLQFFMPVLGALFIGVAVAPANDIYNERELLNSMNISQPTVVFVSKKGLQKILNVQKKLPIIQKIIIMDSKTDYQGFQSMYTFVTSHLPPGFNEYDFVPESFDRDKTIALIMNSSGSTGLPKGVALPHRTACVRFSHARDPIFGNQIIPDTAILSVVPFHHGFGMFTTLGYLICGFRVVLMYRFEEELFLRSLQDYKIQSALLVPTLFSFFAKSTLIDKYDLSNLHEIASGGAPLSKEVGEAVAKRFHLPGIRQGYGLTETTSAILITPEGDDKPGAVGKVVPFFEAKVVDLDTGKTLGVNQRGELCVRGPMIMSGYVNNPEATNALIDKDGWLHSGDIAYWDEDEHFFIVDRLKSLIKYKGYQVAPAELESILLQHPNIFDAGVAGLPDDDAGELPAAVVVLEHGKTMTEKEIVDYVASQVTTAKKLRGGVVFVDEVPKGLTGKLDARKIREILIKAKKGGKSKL
SMILES,Potency,"activity change, negative = inhibition"
O=C(CSc1ccc(F)cc1)Nc1ccccc1-c1nc2ccccc2s1,,-5.95%
Cc1cccc(C(=O)Nc2ccc(-c3nc4ccccc4s3)c(C)c2)c1,9.89 µM (active),
COc1ccc(C)cc1NC(=O)Nc1cccc(-c2ccc(N3CCCCC3)nn2)c1,1.11 µM (active),
O=C(NCc1ccccc1)C1CCN(C(=O)c2ncn3c2COC(c2ccccc2)C3)CC1 (configuration not stated),2.21 µM (active),
COc1cccc(-c2nc3ccc(-c4ccc5c(c4)OCO5)cc3o2)c1OC,2.48 µM (active),
Fc1ccc(Nc2nc(-c3ccccc3F)no2)cc1,9.89 µM (active),
COc1ccc(C(=O)Nc2onc3c2CCCC3)cc1,1.97 µM (active),
CCOC(=O)C1CCN(C(=O)c2cccc3c2CCN3C(=O)Nc2ccccc2)CC1,1.76 µM (active),
COc1ccc(CC(=O)Nc2ccc(-c3nc4ccccc4s3)c(C)c2)cc1,,-2.67%
OCC1CCCN(c2ncnc3c2cnn3-c2ccccc2)C1 (configuration not stated),0.394 µM (active),
Cc1cccc(-c2cccc(NC(=O)C3CCCN(C(=O)CC(F)(F)F)C3)c2)c1 (configuration not stated),,-6.66%
Cc1c(NC(=O)C(C)(C)C)cccc1-c1nc2ccccc2s1,5.56 µM (active),
O=C([C@@H]1C[C@@H](O)[C@H](O)[C@@H]2NC(=S)N(c3ccc(OC(F)(F)F)cc3)[C@@H]21)N1CCCCC1,,-13%
OCCN1CCN(c2nc(N3CCCCC3)c3cnn(-c4ccc(Cl)cc4)c3n2)CC1,,0.975%
COc1ccc(-c2ncc3c(n2)OCCN(CC2CC2)C3=O)cc1,8.05 µM (active),
O=C(NCc1ccc(F)c(Cl)c1)C1CCN(C(=O)c2ncn3c2COC(c2ccccc2)C3)CC1 (configuration not stated),3.51 µM (active),
Cc1ccc(Cl)cc1-n1ncc2c(N3CCC(C(N)=O)CC3)ncnc21,,0.685%
O=C(Nc1nc2c(s1)CCCC2)c1ccccc1F,0.556 µM (active),
Cc1ccc(-c2nc(C(=O)N3CCN(c4ccccn4)CC3)no2)cc1,7.85 µM (active),

SMILES,Potency,"activity change, negative = inhibition"
O=C(NCC1CC1)C1CCN(C(=O)c2ncn3c2COC(c2ccccc2)C3)CC1 (configuration not stated),7 µM (active),
CC(C)C(=O)Nc1cc(-c2nc3ccccc3s2)ccc1Cl,,3.21%
Cc1nn(-c2ccc(C(C)C)cc2)c(C)c1[C@@H]1C=C[C@@H](NC(=O)CC2(CC(=O)O)CCCC2)C1,,-6.39%
Cc1ccc(CSc2nc3cccnc3n2Cc2ccc(C(=O)NC3CC3)cc2)cc1,0.394 µM (active),
CC(=O)NC1(C)CN(Cc2ccc(-c3ccc4c(ccn4C)c3)s2)C1,2.86 µM (active),
Oc1ccc(-c2nc(C3CC3)nc3c2CCN(Cc2cccc(F)c2)CC3)cc1,,-2.1%
CN(CCc1cn[nH]c1)c1ccc(-c2nc(-c3ccccc3F)no2)cn1,3.13 µM (active),
CCC(CC)c1nn2cc(-c3ccccc3)nc2s1,0.881 µM (active),
CN1CCN(C[C@@H]2CN(C(=O)CCCc3ccccc3)C[C@@H]2CO)CC1,,1.79%
CC(=O)Nc1ccc(NC(=O)CCCc2nc(-c3ccc(C(C)(C)C)cc3)no2)cc1,4.95 µM (active),
CCNC(=O)C1C(c2cccc(NC(=O)c3ccc(OC)cc3)c2)OC(=O)N1Cc1ccc(C)cc1 (configuration not stated),3.94 µM (active),
COc1ccccc1OC1(C(=O)O)CCN(c2ncnc3nc[nH]c23)CC1,,2.15%
Cc1ccc(C(=O)Nc2ccc(-c3nc4ccccc4s3)c(O)c2)cc1,,4.13%
Cc1cc(C)n(CCC(=O)N2CCC(Cc3noc(C4CC4)n3)C2)n1 (configuration not stated),,4.01%
CCN(c1ncnc2c1cnn2-c1ccc(C)cc1)C1CCCCC1,0.881 µM (active),
O=C(Nc1ccccc1)c1nc2c(o1)CCN(Cc1cccc(Cl)c1)CC2,10.1 µM (active),
O=C(/C=C/c1ccccc1)Nc1cc(-c2nc3cc(Cl)ccc3o2)ccc1Cl,,-5.86%
COc1ccc(-c2nc3ccccc3s2)cc1NC(=O)COc1ccccc1C,,-15.5%
